From PubChem
LYPLA2 inh: counter-screen for PME1 inhibitors: inhibitors of human LYPLA2; O95372; recombinant LYPLA2, FP-Rh probe fluorescence polarization; inhibition, % at 5.9 µM; hit rate 0.38% among 320,000;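 active = inhibition above the screen-wide mean plus 3 SD, limit set per campaign, cut at about 26% in these data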;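 also: 0% = LYPLA2 with DMSO and 100% = wells lacking LYPLA2 enzyme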
PME-1 primary: PME-1 (human) inhibition. recombinant PME-1, FP-Rh probe fluorescence polarization. inhibition, % at 5.9 µM. Q9Y570. hit rate 0.53% among 320,000;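 active = inhibition above the campaign mean of all compounds plus 3 SD, cut at about 26% in these data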;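 also: competitive labeling of PME-1 active site by serine hydrolase directed probe; 0% = PME-1 with DMSO and 100% = wells lacking PME-1 enzyme; inhibitors block probe labeling so polarization falls and inhibition rises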
LYPLA1 inh: counter-screen for PME1 inhibitors: inhibitors of human LYPLA1; O75608; recombinant LYPLA1, FP-Rh probe fluorescence polarization; inhibition, % at 5.9 µM; hit rate 0.16% among 320,000;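 active = inhibition above the mean of all tested compounds plus 3 SD, set per campaign, cut at about 14% in these data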;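 also: inhibitors block serine hydrolase probe labeling of LYPLA1 so polarization falls; 0% = enzyme with DMSO and 100% = wells lacking LYPLA1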
Fam108B counter: blocks mouse Fam108B hydrolase in RBBP9 counter-screen. recombinant Fam108B, FP-Rh probe fluorescence polarization. inhibition, % at 9.51 µM. hit rate 0.33% among 300,000. AID 1947;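 active = inhibition above the screen mean inhibition plus 3 SD, computed separately per campaign, cut at about 18% in these data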;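 also: inhibitors lower polarization as less probe binds the enzyme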
PREPL inhibitor: human PREPL enzyme inhibition; AID 2751; recombinant PREPL, fluorescence polarization activity-based probe; inhibition, % at 5.96 µM; Q4J6C6; hit rate 0.68% among 320,000;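 also: 0% = enzyme with DMSO and 100% = wells lacking enzyme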
Target sequence (Q4J6C6 whole entry, looked up): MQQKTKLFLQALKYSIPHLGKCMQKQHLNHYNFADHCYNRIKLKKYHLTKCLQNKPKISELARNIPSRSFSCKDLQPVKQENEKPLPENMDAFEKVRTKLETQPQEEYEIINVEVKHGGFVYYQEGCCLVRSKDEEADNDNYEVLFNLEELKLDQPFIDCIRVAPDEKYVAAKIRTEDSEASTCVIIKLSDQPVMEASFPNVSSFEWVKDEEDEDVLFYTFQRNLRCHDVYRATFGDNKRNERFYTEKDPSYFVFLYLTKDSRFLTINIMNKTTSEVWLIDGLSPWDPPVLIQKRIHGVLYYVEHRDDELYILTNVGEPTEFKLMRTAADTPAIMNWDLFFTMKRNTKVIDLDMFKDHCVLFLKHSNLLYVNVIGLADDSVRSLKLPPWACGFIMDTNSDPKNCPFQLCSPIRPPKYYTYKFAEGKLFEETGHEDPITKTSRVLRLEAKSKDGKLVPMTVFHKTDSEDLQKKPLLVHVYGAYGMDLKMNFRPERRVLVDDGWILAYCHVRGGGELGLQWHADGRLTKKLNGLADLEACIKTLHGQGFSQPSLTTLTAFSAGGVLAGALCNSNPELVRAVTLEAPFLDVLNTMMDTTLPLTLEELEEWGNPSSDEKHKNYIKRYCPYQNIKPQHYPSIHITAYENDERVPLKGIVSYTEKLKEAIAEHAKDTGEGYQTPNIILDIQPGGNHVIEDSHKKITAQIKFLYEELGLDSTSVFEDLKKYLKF
PREPL inh cf: human PREPL inhibition, confirmation; recombinant PREPL, fluorescence polarization activity probe; inhibition, % at 5.96 µM; shares compounds with PREPL inhibitor; hit rate 67% among 2,000; AID 2803;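 also: 0% = protein with DMSO and 100% = wells lacking protein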
The depositor's hits bear a star; . = not tested or not shown. In the library only some 1.3% were active in any assay of this set; here they are far more common. Rule as the data show it, unless noted: active = inhibition above about 43%; inactive = the rest.

SMILES | LYPLA2 inh | PME-1 primary | LYPLA1 inh | Fam108B counter | PREPL inhibitor | PREPL inh cf
COc1ccc(Cl)cc1N(CC(=O)NC(C(C)C)C(C)C)S(C)(=O)=O | -0.6 | -3.5 | 1.5 | -0.4 | -2.1 | .
COCCCNC(=O)/C(C#N)=C/c1c(N2CCN(c3ccccc3)CC2)nc2c(C)cccn2c1=O | -1.4 | 1.5 | 1.5 | 2.1 | 44.1* | 32.1
N#Cc1ccc(CN2CCN(C(=O)c3ccc(S(=O)(=O)NCc4ccco4)cc3)CC2)cc1 | 2.4 | -0.8 | -1.1 | . | 50.4* | 7.8
Cc1ccc(S(=O)(=O)N(CC(=O)NCC2CCCO2)Cc2ccc(F)cc2)cc1 (stereo not drawn) | -0.6 | 2.0 | -2.6 | -1.2 | -2.9 | .
COc1ccccc1/C=N/NC(=O)c1cc2c(ccc3ccccc32)o1 | -9.3 | 3.3 | -12.3 | -5.2 | -7.0 | .
O=C(CCc1ccc(O)c(O)c1)N/N=C/c1ccc2c(c1)OCO2 | -6.2 | -5.3 | -4.8 | 1.3 | 17.7 | .
CNC1=C([N+](=O)[O-])CC([N+](=O)[O-])=C(N2CCNCC2)N1C | 9.6 | 0.8 | 3.2 | -2.2 | 14.0 | .
CCn1cc(C(=O)Nc2sc(C)c(C)c2C(=O)OC)cn1 | -0.8 | 9.1 | 2.1 | -3.4 | 5.9 | .
Cc1ccc2c(c1)C1CN(C)CCC1N2Sc1ccccc1[N+](=O)[O-] (stereo not drawn) | 1.9 | 10.0 | 4.6 | 3.1 | 45.1* | 38.1
COc1ccccc1NC(=O)Nc1nc(CC(=O)Nc2ccc(N(C)C)cc2)cs1 | 3.1 | 17.4 | -3.3 | 4.6 | 46.7* | 43.5*
CC(OC(=O)c1ccc2ncsc2c1)C(=O)N(C)C1CCCCC1 (stereo not drawn) | 0.3 | 1.8 | -1.5 | . | 11.2 | .
Cc1ccc(C)c(C(=O)OCC(=O)Nc2cccc(S(=O)(=O)NC3=NCCCCC3)c2)c1 | -3.3 | -0.9 | -0.1 | -2.4 | 46.4* | 32.9
COc1ccc(NS(=O)(=O)c2cc(NC(=O)c3cc(F)c(F)cc3Cl)ccc2N2CCOCC2)cc1 | . | . | . | . | 7.4 | .
CN(C)/N=C/c1cc([N+](=O)[O-])ccc1O | 3.8 | 5.2 | 3.1 | 3.4 | -0.1 | .
O=C(C[n+]1ccc(CCSc2ccc(F)cc2)cc1)c1ccccc1 | -0.2 | -2.0 | 8.4 | 1.8 | 52.9* | 43.8*
CCCCc1ccc(NC(=O)CSC2=NN3CCCC(=O)N=C3S2)cc1 | 1.4 | 2.6 | -2.0 | -0.9 | -3.8 | .
O=C(COC(=O)CCc1c[nH]c2ccccc12)Nc1cc([N+](=O)[O-])ccc1Cl | 7.9 | 3.5 | 1.4 | 4.8 | 46.5* | 42.8
CCC/C(C)=N/NC(=O)c1ccccc1O | -3.7 | -9.6 | -1.7 | -3.4 | 10.0 | .
Cc1nc2cc(N)ccc2n1C1CCCCC1 | -5.1 | 0.0 | -0.4 | -8.2 | 48.8* | 5.7
CCOc1cccc(/C=N/NC(=S)Nc2ccccc2[N+](=O)[O-])c1O | -0.6 | 11.7 | -4.8 | 9.2 | 8.3 | .
O=C1C2CCCCN2C(=O)N1CCCN1CCN(c2ccc(F)cc2)CC1 (stereo not drawn) | 4.3 | -1.6 | 2.1 | 1.2 | 10.1 | .
Cc1ccc(NC(=O)Cn2c(-c3ccc(F)cc3)cnc2SCC(=O)Nc2c(C)cccc2C)cc1 | -8.5 | 1.5 | -6.5 | -4.9 | 47.3* | 12.7
COc1ccc2sc(-c3ccc(N(C)C)cc3)c(C#Cc3cncn3C)c2c1 | . | . | . | . | 46.5* | 40.3
O=[N+]([O-])c1cccc(/C=N/Nc2nc(N3CCOCC3)nc(N3CCOCC3)n2)c1 | 1.6 | -0.8 | -2.1 | -0.1 | -7.6 | .
O=C(Nc1ccc2c(c1)CCC2)C1CCN(c2c3c(nc4ncnn24)CCC3)CC1 | 11.7 | -2.4 | -1.8 | -0.9 | 45.6* | 42.9
SMILES | LYPLA2 inh | PME-1 primary | LYPLA1 inh | Fam108B counter | PREPL inhibitor | PREPL inh cf
COc1ccc(C(=O)COC(=O)c2cnc(C)cn2)cc1OC | 8.1 | -0.1 | -0.3 | . | 0.5 | .
CN(C)c1ccc(C(CNC(=O)c2ccccc2)c2c[nH]c3ccccc23)cc1 (stereo not drawn) | 4.8 | 8.7 | -3.4 | 4.7 | 51.0* | 59.0*
COc1ccc2[nH]c3c(N4CCC(O)(c5cccc(C(F)(F)F)c5)CC4)ncnc3c2c1 | -10.5 | 23.4 | -9.9 | 10.8 | 49.7* | 45.1*
COc1ccccc1C(=O)N1CCN(Cc2ccc3c(c2)OCO3)CC1 | 2.0 | 11.8 | 0.5 | 3.0 | 17.3 | .
Cn1ccnc1C(=O)c1cccc(Br)c1 | -2.6 | -4.0 | -0.6 | 4.0 | -1.3 | .
O=C(CSc1ccc(Cl)cc1)Nc1ccc(N2CCN(C(=O)c3ccco3)CC2)cc1 | 2.0 | 1.7 | -3.1 | -3.6 | 48.0* | 48.6*
CCOC(=O)C1=C(CS(=O)(=O)c2ccc(C)cc2)NC(=O)NC1c1cc(OC)c(OC)c(OC)c1 (stereo not drawn) | 4.3 | 0.5 | 0.9 | 0.1 | 45.2* | 40.5
Cc1ccc2c(c1)c1c(n2CC(O)CN2CCCCCC2)CCCC1 (stereo not drawn) | -4.3 | -0.3 | 2.3 | 1.1 | 44.7* | 42.0
Cc1cccc(C(=O)N[C@H](C(=O)Nc2ccc(C)c(S(=O)(=O)N3CCOCC3)c2)C(C)C)c1 | . | . | . | . | 21.1 | .
CCCn1c(=O)c(C(=O)OCC)c(O)c2cc(Br)ccc21 | -6.4 | -0.2 | -4.2 | -3.1 | -9.4 | .
COC(=O)c1sccc1-c1ccc(/C=N/OC(=O)c2ccccc2)o1 | -3.2 | 11.3 | -3.7 | -7.7 | 43.4* | 38.1
COc1ccc(NC(=O)N2CCN(c3ccc([N+](=O)[O-])cc3)CC2)cc1OC | 14.7 | -3.6 | 4.4 | -1.0 | 46.3* | 56.3*
CC(=O)N1CCN(c2ccc(NCc3ccc(-c4cccc(Cl)c4)o3)cc2)CC1 | . | . | . | . | 54.6* | 68.4*
Clc1ccc(CNc2ccc(N3CCN(Cc4ccccc4)CC3)cc2)cc1 | 6.2 | 0.8 | -0.2 | 7.1 | 48.4* | 49.0*
CN(c1ccccc1)S(=O)(=O)c1cccc(NC(=O)CC(C)(C)C)c1 | -1.8 | 2.3 | -5.4 | 4.7 | 0.4 | .
CN(C)CCN1C(=O)C(O)=C(C(=O)c2cc3ccccc3o2)C1c1ccc(N(C)C)cc1 (stereo not drawn) | -9.2 | -4.3 | -1.3 | 1.9 | 51.3* | 53.9*
COc1ccc(Cn2nnc3ccccc32)cc1 | 7.0 | -1.8 | 0.6 | -3.4 | 50.1* | 37.3
Cc1ccc(C(=O)C[n+]2ccc3ccccc3c2)cc1 | -4.0 | -3.2 | -1.4 | 0.3 | 17.0 | .
COC(=O)N1C(=O)[C@@](CC(C)C)(c2ccccc2)N1C(=O)OC | -5.5 | 1.5 | 0.0 | 3.6 | 12.0 | .
